From PubChem BioAssay
Unmarked numbers belong to inactive results. Entries that show only a call come without a potency. For some assays here: Potency and affinity values are given separately. The source made the active and inactive calls. Unless noted, the rule behind the calls is not given here.

Key:
[1] = antimalarial activity against Dd2 strain (AID 2302;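 active = growth inhibition above 50% at the single 2 µM test dose, taken to imply half-maximal potency below 2 µM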); details: P. falciparum Dd2 in RBCs, LDH growth readout, 72 h; at 2 µM; hits give high values
[2] = human hepatoma cell viability loss – ATP luminescence, cytotoxicity control for P. falciparum antimalarial project, primary screen (AID 2303;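 active = inhibition above 50%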); details: HepG2 viability, 24-48 h, at 10 µM, hits give high values
[3] = biological target: L-lactate dehydrogenase (Plasmodium falciparum (isolate CDC / Honduras)) (UniProt Q27743); assay: PfLDH activity inhibition – cell lysate, 3D7 strain, counter-screen for P. falciparum growth inhibition project (AID 2304); details: P. falciparum 3D7 crude extract, LDH APAD/NBT absorbance; at 2 µM; hits give high values
[4] = inhibition of 3D7 malaria parasite growth – strain 3D7 (AID 2306); details: P. falciparum 3D7 erythrocytic growth, LDH absorbance, 72 h; at 2 µM; hits give high values
[5] = biological target: Calcium-dependent protein kinase 1 (Plasmodium falciparum (isolate 3D7)) (UniProt P62344); assay: PfCDPK1 kinase inhibitors, biochemical, TCAMS library (AID 1159585; cut-off not given, nearly all actives have IC50 up to about 0.98 µM;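 note: inhibitors leave more ATP so luminescence rises with inhibition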); details: recombinant PfCDPK1, Kinase-Glo ATP depletion luminescence
[6] = biological target: Plasmodium falciparum protein kinase 6 (PK6, PF3D7_1337100) (UniProt Q8IDW1); assay: PfPK6 kinase inhibitors, biochemical, TCAMS library (AID 1159586); details: recombinant PfPK6, Kinase-Glo ATP depletion luminescence
[7] = biological target: Protein kinase 7 (PK7), Plasmodium falciparum 3D7 (PF3D7_0213400) (UniProt Q7YTF7); assay: inhibition of Plasmodium PK7 catalytic activity – biochemical, TCAMS antimalarial set, Kinase-Glo luminescence (AID 1159587); details: recombinant PfPK7, Kinase-Glo ATP depletion luminescence
[8] = biological target: Calcium-dependent protein kinase 4 (Plasmodium falciparum (isolate 3D7)) (UniProt Q8IBS5); assay: PfCDPK4 kinase inhibitors, biochemical, TCAMS library (AID 1159588; cut-off not given, nearly all actives have IC50 up to about 0.91 µM); details: recombinant PfCDPK4, Kinase-Glo ATP depletion luminescence
Sequence of Calcium-dependent protein kinase 4 (Plasmodium falciparum (isolate 3D7)) (Q8IBS5 whole entry, looked up): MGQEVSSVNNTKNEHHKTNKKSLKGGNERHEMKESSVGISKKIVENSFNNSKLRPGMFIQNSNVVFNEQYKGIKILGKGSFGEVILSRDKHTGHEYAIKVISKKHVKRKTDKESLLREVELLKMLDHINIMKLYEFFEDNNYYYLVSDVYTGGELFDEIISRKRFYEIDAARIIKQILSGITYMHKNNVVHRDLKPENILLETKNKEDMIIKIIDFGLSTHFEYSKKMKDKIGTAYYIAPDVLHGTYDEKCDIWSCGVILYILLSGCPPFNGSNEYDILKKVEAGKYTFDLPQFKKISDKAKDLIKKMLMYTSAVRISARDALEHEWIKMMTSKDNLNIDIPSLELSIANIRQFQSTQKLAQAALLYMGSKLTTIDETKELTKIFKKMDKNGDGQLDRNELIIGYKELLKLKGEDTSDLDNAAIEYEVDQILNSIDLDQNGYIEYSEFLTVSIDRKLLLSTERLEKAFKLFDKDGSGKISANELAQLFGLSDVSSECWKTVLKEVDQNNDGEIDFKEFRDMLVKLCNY

Sequence of Plasmodium falciparum protein kinase 6 (PK6, PF3D7_1337100) (Q8IDW1 1-305): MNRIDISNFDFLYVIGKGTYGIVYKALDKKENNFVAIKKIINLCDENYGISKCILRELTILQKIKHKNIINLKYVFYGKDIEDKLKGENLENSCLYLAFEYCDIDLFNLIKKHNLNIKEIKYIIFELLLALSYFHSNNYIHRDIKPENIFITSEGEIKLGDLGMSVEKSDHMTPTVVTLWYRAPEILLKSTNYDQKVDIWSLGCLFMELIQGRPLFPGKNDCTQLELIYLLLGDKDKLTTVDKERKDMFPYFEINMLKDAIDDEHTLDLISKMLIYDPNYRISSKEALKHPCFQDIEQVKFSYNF
Sequence of Protein kinase 7 (PK7), Plasmodium falciparum 3D7 (PF3D7_0213400) (Q7YTF7 1-343): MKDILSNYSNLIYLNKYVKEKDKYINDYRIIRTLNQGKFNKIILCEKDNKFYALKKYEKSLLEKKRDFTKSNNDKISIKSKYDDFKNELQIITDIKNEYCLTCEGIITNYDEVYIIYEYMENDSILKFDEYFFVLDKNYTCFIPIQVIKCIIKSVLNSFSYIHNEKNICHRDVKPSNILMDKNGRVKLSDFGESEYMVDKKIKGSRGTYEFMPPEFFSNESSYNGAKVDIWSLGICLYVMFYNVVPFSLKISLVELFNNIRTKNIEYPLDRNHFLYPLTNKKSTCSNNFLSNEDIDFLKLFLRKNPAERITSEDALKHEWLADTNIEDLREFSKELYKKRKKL
Sequence of Calcium-dependent protein kinase 1 (Plasmodium falciparum (isolate 3D7)) (P62344 whole entry, looked up): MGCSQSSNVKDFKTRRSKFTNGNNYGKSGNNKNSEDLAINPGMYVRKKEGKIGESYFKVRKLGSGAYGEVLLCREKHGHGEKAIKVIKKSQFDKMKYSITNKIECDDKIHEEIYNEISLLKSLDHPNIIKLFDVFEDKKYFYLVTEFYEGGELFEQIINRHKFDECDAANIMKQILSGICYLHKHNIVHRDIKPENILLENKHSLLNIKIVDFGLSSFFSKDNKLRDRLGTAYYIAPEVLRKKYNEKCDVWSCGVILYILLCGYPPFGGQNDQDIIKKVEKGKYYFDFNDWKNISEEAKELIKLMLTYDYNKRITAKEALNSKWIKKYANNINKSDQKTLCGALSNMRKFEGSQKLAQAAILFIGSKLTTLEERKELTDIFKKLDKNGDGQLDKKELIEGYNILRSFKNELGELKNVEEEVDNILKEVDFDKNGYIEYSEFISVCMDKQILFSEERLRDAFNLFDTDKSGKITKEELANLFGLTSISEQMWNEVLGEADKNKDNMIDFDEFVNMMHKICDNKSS
Sequence of L-lactate dehydrogenase (Plasmodium falciparum (isolate CDC / Honduras)) (Q27743 whole entry, looked up): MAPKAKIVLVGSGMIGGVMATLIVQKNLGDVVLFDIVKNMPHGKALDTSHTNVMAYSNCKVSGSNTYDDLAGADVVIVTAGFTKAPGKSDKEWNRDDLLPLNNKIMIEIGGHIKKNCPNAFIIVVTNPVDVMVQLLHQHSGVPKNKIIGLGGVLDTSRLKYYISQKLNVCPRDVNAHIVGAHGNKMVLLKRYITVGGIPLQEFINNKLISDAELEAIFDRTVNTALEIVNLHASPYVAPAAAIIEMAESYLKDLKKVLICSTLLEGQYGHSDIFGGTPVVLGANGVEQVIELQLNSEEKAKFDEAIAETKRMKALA

Row | SMILES | growth inhibition [1] | inhibition [2] | inhibition [3] | growth inhibition [4] | outcome [5] | outcome [6] | outcome [7] | outcome [8]
1 | O=C(Nc1ccc(-c2ccc(CN3CCNCC3)cc2)cc1)c1cccc(Cl)c1 | 16% | 58% (active) | 2% | 91% (active) | inactive | inactive | inactive | inactive
2 | Cc1nc(-c2ccncc2)sc1C(=O)Nc1ccc(Cl)cc1C(=O)Nc1ccc(Cl)cc1 | 47% | 2% | -3% | 98% (active) | inactive | inactive | inactive | inactive
3 | CCOC(=O)NC1=NC(C)(C)N(OCc2ccc(Cl)c(Cl)c2)C(N)=N1 | 90% (active) | 66% (active) | -5% | 96% (active) | inactive | inactive | inactive | inactive
4 | CCN(CC)C(=O)c1cnc(-c2ccccc2)nc1Oc1cccc(Cl)c1 | 40% | -7% | -3% | 92% (active) | inactive | inactive | inactive | inactive
5 | CC(C)(C)c1cc(C(=O)N2CCN(c3ccc(C(F)(F)F)cn3)CC2)n(Cc2ccc(F)cc2)n1 | 26% | 4% | -1% | 88% (active) | inactive | inactive | inactive | inactive
6 | N=C(N)c1cc(Br)cc(NC(=O)Nc2cc(Br)cc(C(=N)N)c2)c1 | 76% (active) | 0% | -4% | 93% (active) | inactive | inactive | inactive | inactive
7 | Cc1cccc2[nH]c(-c3cccc(-c4cccc(C(=O)N5CCCCC5CN5CCC(O)C5)c4)c3)nc12 (stereo not given) | 71% (active) | 19% | -5% | 89% (active) | inactive | inactive | inactive | inactive
8 | Cn1ccc(-c2cccc(Nc3ccnc4cc(-c5nccs5)ccc34)c2)n1 | 94% (active) | 39% | -1% | 101% (active) | inactive | inactive | inactive | inactive
9 | CCN(CC)CCN(Cc1ccc(-c2ccc(C(F)(F)F)cc2)cc1)C(=O)Cn1c(CCC2CCCCC2)nc(=O)c2ccccc21 | 25% | 32% | 3% | 87% (active) | inactive | inactive | inactive | inactive
10 | CCc1ccccc1N1CCN(CCCC(=O)c2ccc(NC(=O)c3ccc(Cl)cc3)cc2)CC1 | 4% | 17% | 7% | 90% (active) | inactive | inactive | inactive | inactive
11 | O=C(Cc1ccccc1)NC(CCN1CCC(NC(=O)c2ccc(Cl)cc2)CC1)c1ccc(Cl)c(Cl)c1 (stereo not given) | 23% | 17% | -2% | 85% (active) | inactive | inactive | inactive | inactive
12 | Cc1cc(N[C@@H](CC(C)C)C(=O)NC2CCCC2)nc(NCC2CCCCC2)n1 | 88% (active) | 8% | 0% | 101% (active) | inactive | inactive | inactive | inactive
13 | COC(=O)CCCCOc1c(OC)cc(Cc2cnc(N)nc2N)cc1OC | -2% | -2% | -2% | 93% (active) | inactive | inactive | inactive | inactive
14 | O=C(Nc1cccc(-c2cccc(-c3ccc(F)cc3)n2)c1)c1ccc([N+](=O)[O-])o1 | 42% | 100% (active) | 4% | 99% (active) | inactive | inactive | inactive | inactive
15 | Cn1nccc1C(=O)NCCNCc1cccc(-c2csc(-c3nc4ccccc4[nH]3)c2)c1 | 2% | 30% | 0% | 101% (active) | inactive | inactive | inactive | inactive
16 | Cc1cccc2[nH]c(-c3ccc(-c4ccc(NC(=O)NCc5ccccc5)cc4)s3)nc12 | 8% | 79% (active) | 5% | 93% (active) | inactive | inactive | inactive | inactive
17 | CCCCCCN1CCN(Cc2cccc(NC(=O)c3cc4ccccc4o3)c2)CC1 | 83% (active) | 20% | 3% | 93% (active) | inactive | inactive | inactive | inactive
18 | Cc1ccc(C(=O)Nc2ccc(Nc3ccnc4cc(-c5nccs5)ccc34)cc2O)cc1 | 100% (active) | 100% (active) | 3% | 100% (active) | inactive | inactive | inactive | inactive
19 | CCN(CC)CCCNc1ncc2c(-c3ccc(NC(=O)Nc4cc(C(F)(F)F)ccc4F)c(F)c3)nn(C)c2n1 | 68% (active) | 100% (active) | 3% | 94% (active) | inactive | inactive | inactive | inactive
20 | CCN(CC)Cc1cc(Nc2c3ccc(Cl)cc3nc3cccc(OC)c23)ccc1O | 98% (active) | 8% | -3% | 101% (active) | inactive | inactive | inactive | inactive

Row | SMILES | growth inhibition [1] | inhibition [2] | inhibition [3] | growth inhibition [4] | outcome [5] | outcome [6] | outcome [7] | outcome [8]
21 | N#Cc1ccc(/C=C/C(=O)NCCCCCN2CCN(C(=O)Nc3ccc(Cl)c(C(F)(F)F)c3)CC2)cc1 | -7% | 42% | -1% | 94% (active) | inactive | inactive | inactive | inactive
22 | COc1cc2c(Nc3cccc(NC(=O)c4ccccc4)c3)ncnc2cc1OCCCN1CCOCC1 | 100% (active) | -14% | 5% | 101% (active) | inactive | inactive | inactive | inactive
23 | O=c1cc(NCCCNCc2ccc(Cl)c(Cl)c2)[nH]c2ccc(Cl)cc12 | 54% (active) | 11% | 1% | 101% (active) | inactive | inactive | inactive | inactive
24 | Cc1cnc(NCC2CCCCC2)nc1N[C@@H](CO)C(=O)Nc1ccccc1 | 56% (active) | -1% | -3% | 83% (active) | inactive | inactive | inactive | inactive
25 | O=C(C=Cc1ccc(Cl)c(Cl)c1)NCCCCCN1CCC(CCCNC(=O)c2sc3ccccc3c2Cl)CC1 | 40% | 99% (active) | -5% | 93% (active) | inactive | inactive | inactive | inactive
26 | CNc1ccc(CNCc2cccc(-c3ccc(-c4nc5ccc(C(F)(F)F)cc5[nH]4)cc3)c2)cc1 | 100% (active) | 21% | 0% | 101% (active) | inactive | inactive | inactive | inactive
27 | COc1ccc(Cn2c(Nc3cccc(C(F)(F)F)c3)nc3ccc(C(=O)NCCN4CCCC4)cc32)cc1Cl | 6% | 14% | 2% | 100% (active) | inactive | inactive | inactive | inactive
28 | Fc1ccc2nc(-c3ccc(-c4ccc(CNCCN5CCNCC5)cc4)cc3)[nH]c2c1 | 70% (active) | 94% (active) | -3% | 96% (active) | inactive | inactive | inactive | inactive
29 | CCCC(C)NC(=O)c1cnn(-c2ccc(C(C)(C)C)cc2)c1OCc1ccc(Br)cc1 (stereo not given) | 64% (active) | 17% | 0% | 84% (active) | inactive | inactive | inactive | inactive
30 | CC(=O)Nc1ccc(C(=O)Nc2ccc(-c3csc(-c4nc5ccccc5[nH]4)c3)cc2)cn1 | -2% | 11% | -3% | 93% (active) | inactive | inactive | inactive | inactive
31 | O=C(NC(CCCN1CCC(c2ccccc2)CC1)c1ccc(Cl)c(Cl)c1)c1cc(C(F)(F)F)cc(C(F)(F)F)c1 (stereo not given) | 87% (active) | 33% | 3% | 92% (active) | inactive | inactive | inactive | inactive
32 | Nc1ccc(Nc2ccnc3ccc(C(F)(F)F)cc23)cc1O | 59% (active) | 1% | 5% | 98% (active) | inactive | inactive | inactive | inactive
33 | OCCN1CCN(C(=S)NC2CCCCC2)CC1 | -1% | 49% | 1% | 93% (active) | inactive | inactive | inactive | inactive
34 | COc1ccc2nccc([C@@H](O)CN3CCC(NCCOc4ccccc4C#N)CC3)c2c1 | 99% (active) | 10% | 2% | 101% (active) | inactive | inactive | inactive | inactive
35 | COc1ccc(NC(=O)Nc2cc(C)nc3cccnc23)cc1Cn1ccnc1 | 41% | 12% | -3% | 100% (active) | inactive | inactive | inactive | inactive
36 | CCCCOC(=O)C1=C(C)NC2=C(C(=O)CCC2)C1c1ccc(OC)c(Br)c1 (stereo not given) | 87% (active) | 5% | -4% | 93% (active) | inactive | inactive | inactive | inactive
37 | COc1ccc(Nc2nccc(N3CCC(NC(=O)Nc4cc(C)ccc4C)C3)n2)cc1 (stereo not given) | 37% | 10% | -8% | 91% (active) | inactive | inactive | inactive | inactive
38 | CCOC(=O)c1ccc(COc2ccc(C)nc2)cc1 | -7% | 14% | -8% | 100% (active) | inactive | inactive | inactive | inactive
39 | COc1cccc(CN2CCC(C(=O)Nc3ccc(-c4nc5ccccc5[nH]4)cc3)CC2)c1 | 84% (active) | 9% | -3% | 101% (active) | inactive | inactive | inactive | inactive
40 | CCN(C1CCCCC1)S(=O)(=O)c1ccc(OC)c(N2CCN(C(=O)C(Cl)(Cl)Cl)CC2)c1 | 85% (active) | 0% | 3% | 100% (active) | inactive | inactive | inactive | inactive
